Results filed as inconclusive are left out. Calls of active or inactive are those of the source. Unless noted, calls follow the shape of the dose curve; as a rule, active = well fitted curve in the direction sought with a large enough effect in the repeat runs; inconclusive = weak or mixed curves; inactive = no such curve, though single readings can be large; an effect the other way counts as inactive or inconclusive.
Assays:
[1] = qHTS assay for small molecule agonists of the p53 signaling pathway (AID 651631; calls by dose curve; also: nearly all actives have a fitted effect of over 15% in size)
Method in brief: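 Read-out is beta-lactamase FRET fluorescence measured 2 h after substrate addition at room temperature, in HCT-116 cells with a p53 response element-driven reporter exposed to compounds for 16 h at 37 °C.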

[2] = qHTS assay for small molecules that induce genotoxicity in human embryonic kidney cells expressing luciferase-tagged ATAD5 (AID 651632); also: nearly all actives have a fitted effect of over 15% in size
Method in brief: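 Increased luciferase signal from ATAD5-tagged reporter cells indicates DNA-damage-driven ATAD5 induction. HEK293T cells are treated for 16 hr at 37C before detection with Amplite.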

[3] = qHTS assay for small molecule agonists of the p53 signaling pathway - cell viability (AID 651633; calls by dose curve;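 also: p53RE-bla HCT reporter cells with a stable beta-lactamase p53 reporter; series mostly up to about 83 µM; nearly all actives have a fitted effect of over 30% in size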)
Method in brief: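 p53RE-bla cells were treated with compound for 16 hours at 37 C. Cytotoxicity was then measured as CellTiter-Glo luminescence after 30 min at room temperature.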

[4] = qHTS assay for small molecules that induce genotoxicity in human embryonic kidney cells expressing luciferase-tagged ATAD5 - cell viability (AID 651634; calls by dose curve; also: nearly all actives have a fitted effect of over 25% in size)
Method in brief: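 Cytotoxicity counterscreen in HEK293T cells bearing an ATAD5-luciferase reporter: live-cell protease activity measured by CellTiter-Fluor fluorescence after 15.5 hr compound exposure.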

[5] = qHTS assay for small molecule disruptors of the mitochondrial membrane potential - cell viability (AID 720634; calls by dose curve;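 also: human HepG2 liver cancer cells; series mostly up to about 83 µM; nearly all actives have a fitted effect of over 20% in size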)
Method in brief: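 After overnight attachment at 37 C, HepG2 cells received compound or DMSO vehicle for 1 hr. Viability is then taken from ATP-driven luminescence following a 30 min room-temperature CellTiter-Glo step.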

[6] = qHTS assay to test for compound auto fluorescence at 590 nm (red) in HepG2 cells (AID 720674)
Method in brief: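 Fluorescence at 590 nm emission following 540 nm excitation was recorded from HepG2 wells one hour after compound transfer, with DMSO-only wells as vehicle and Rose Bengal sodium equivalency as the scale.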

[7] = qHTS assay to test for compound auto fluorescence at 535 nm (green) in HepG2 cells (AID 720675)
[8] = qHTS assay to test for compound auto fluorescence at 460 nm (blue) in HEK293 cells (AID 720678)
Method in brief: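 Measured: blue fluorescence (Ex 405/Em 460 nm) of compound-treated HEK293 cells, incubated overnight at 37C with 5% CO2 and scaled to triamterene equivalents.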

[9] = qHTS assay to test for compound auto fluorescence at 590 nm (red) in HEK293 cells (AID 720679)
Method in brief: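 Using HEK293 cells at 2,000 per well, the screen added 23 nL of each compound after cell attachment and incubated overnight (37C, 5% CO2). The plate reader then captured red-label fluorescence, Ex/Em 540/590nm.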

Measured: Potency

CC(=O)[C@@]1(O)CC[C@H]2[C@@H]3C=C(Cl)C4=CC(=O)[C@@H]5C[C@@H]5[C@]4(C)[C@H]3CC[C@@]21C
inactive: [1] | [2] | [3] | [4] | [5] | [6] | [7] | [8] | [9]

CCC(C)[C@@H](N)C(=O)O (stereo not given in full)
inactive: [1] | [2] | [3] | [4] | [5] | [6] | [7] | [8] | [9]

CS(=O)(=O)c1ccc(C2=C(c3ccccc3)C(=O)OC2)cc1
inactive: [1] | [2] | [3] | [4] | [5] | [6] | [7] | [8] | [9]

CC[C@H]1NC(=O)[C@@H](NC(=O)c2ncccc2O)[C@@H](C)OC(=O)[C@H](c2ccccc2)NC(=O)[C@@H]2CC(=O)CCN2C(=O)[C@H](Cc2ccccc2)N(C)C(=O)[C@@H]2CCCN2C1=O
inactive: [1] | [2] | [3] | [4] | [5] | [6] | [7] | [8] | [9]

O=S(=O)(O)Oc1ccc(C(c2ccc(OS(=O)(=O)O)cc2)c2ccccn2)cc1
inactive: [1] | [2] | [3] | [4] | [5] | [6] | [7] | [8] | [9]

O=C1N=C2SCCN2C(=O)C1Cc1ccc(Cl)cc1 (stereo not given)
inactive: [1] | [2] | [3] | [4] | [5] | [6] | [7] | [8] | [9]

NC(=O)c1ccc[n+]([C@@H]2O[C@H](COP(=O)([O-])OP(=O)(O)OC[C@H]3O[C@@H](n4cnc5c(N)ncnc54)[C@H](O)[C@@H]3O)[C@@H](O)[C@H]2O)c1
inactive: [1] | [2] | [3] | [4] | [5] | [6] | [7] | [8] | [9]

Cc1cccc(Nc2ncccc2C(=O)O)c1C
inactive: [1] | [2] | [3] | [4] | [5] | [6] | [7] | [8] | [9]

Cc1cccc(C)c1N(CCCc1cccnc1)C(=O)C(C)N (stereo not given)
inactive: [1] | [2] | [3] | [4] | [5] | [6] | [7] | [8] | [9]

O=C1c2ccccc2C(=O)C1c1ccc(Cl)cc1
inactive: [1] | [2] | [3] | [4] | [5] | [6] | [7] | [8] | [9]

Cc1ccccc1OCC(O)CNCCOc1ccc(C(N)=O)cc1 (stereo not given)
inactive: [1] | [2] | [3] | [4] | [5] | [6] | [7] | [8] | [9]

CC(C)c1nc(N(C)S(C)(=O)=O)nc(-c2ccc(F)cc2)c1/C=C/C(O)CC(O)CC(=O)O (stereo not given)
inactive: [1] | [2] | [3] | [4] | [5] | [7] | [8] | [9]

CC1(O)CCC(C(C)(C)O)CC1 (stereo not given)
inactive: [1] | [2] | [3] | [4] | [5] | [6] | [7] | [8] | [9]

COc1cc(C[C@@H]2NCCc3cc(O)c(O)cc32)cc(OC)c1OC
inactive: [1] | [2] | [3] | [4] | [5] | [7] | [8] | [9]

Oc1cc(O)cc(O)c1
inactive: [1] | [2] | [3] | [4] | [5] | [6] | [7] | [8] | [9]

CC(C)(C)NC[C@H](O)COc1ccccc1C1CCCC1
inactive: [1] | [2] | [3] | [4] | [5] | [7] | [8] | [9]

O=C(CO)[C@@H](O)[C@H](O)[C@@H](O)C(=O)O
inactive: [1] | [2] | [3] | [4] | [5] | [7] | [8] | [9]

O=C1CCC(=O)N1CO
inactive: [1] | [2] | [3] | [4] | [5] | [6] | [7] | [8] | [9]

CC(=O)N(CC(C)C(=O)O)c1c(I)cc(I)c(N)c1I (stereo not given)
inactive: [1] | [2] | [3] | [4] | [5] | [6] | [7] | [8] | [9]

NCCCNCCCCNC(=O)C(O)NC(=O)CCCCCCN=C(N)N (stereo not given)
inactive: [1] | [2] | [3] | [4] | [5] | [7] | [8] | [9]
